Measured values taken from PubChem BioAssay.
Active and inactive are the calls of the source.

Experiments:
[1] = system: Plasmodium falciparum Sir2 (PF13_0152, Sir2A); assay: Plasmodium falciparum Sir2A binding compounds – biochemical, small-molecule microarray, 635 nm fluorescence, primary screen (AID 1098); conditions: fluorescence 635 nm, higher = more signal;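 also: score merges spot fluorescence intensity with its signal-to-noise ratio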
[2] = probe aDKK1 binding to arrayed compounds – biochemical, biotinylated probe, 635/667 nm fluorescence, primary screen (AID 1099); conditions: small-molecule microarray, higher = more signal;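 also: score merges 667nm spot fluorescence with signal to noise across triplicate slides; reference of the scale not given here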
[3] = probe aCHRDL2 binding to arrayed compounds – biochemical, biotinylated probe, 635/667 nm fluorescence, primary screen (AID 1100); conditions: small-molecule microarray, higher = more signal
[4] = change in splice reporter luminescence, either direction, cell-based, HEK293, spliceosome inhibition project, primary screen (AID 1101); conditions: HEK293 splicing luciferase reporter, 24 h, higher = more signal, called active from +8 up or from −8 down;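 also: HEK293 cells carrying a splicing-competent luciferase reporter gene; test concentration not given here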
[5] = target: Fibroblast growth factor 10 (Homo sapiens) (UniProt O15520); assay: compounds binding fibroblast growth factor 10 – biochemical, small-molecule microarray, 635 nm fluorescence, primary screen (AID 1102); conditions: FGF10 binding, fluorescence 635 nm, higher = more signal
[6] = system: glycogen synthase kinase-3 (GSK3A per assay name; protocol says GSK3B); assay: compounds binding glycogen synthase kinase-3 – biochemical, small-molecule microarray, 635 nm fluorescence, GSK3A, primary screen (AID 1103); conditions: fluorescence 635 nm, higher = more signal; also: the record names both GSK3A and GSK3B
[7] = target: Epidermal growth factor receptor (Homo sapiens) (UniProt P00533); assay: compounds binding epidermal growth factor receptor – biochemical, small-molecule microarray, 635 nm fluorescence, primary screen (AID 1104); conditions: EGFR binding, higher = more signal;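 also: score merges 667 nm emission intensity with spot signal to noise over triplicate slides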
[8] = target: Follistatin-related protein 3 (Homo sapiens) (UniProt O95633); assay: compounds binding follistatin-related protein 3 – biochemical, small-molecule microarray, 635 nm fluorescence, primary screen (AID 1105); conditions: FSTL3 binding, higher = more signal;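 also: score merges emission near 667 nm and signal to noise per printed spot across three slides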
[9] = target: Dickkopf-related protein 1 (Homo sapiens) (UniProt O94907); assay: small molecules binding DKK1 protein – biochemical, small-molecule microarray, 635 nm fluorescence scan, primary screen (AID 1106); conditions: higher = more signal;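 also: score merges emission near 667 nm with signal to noise over three replicate slides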
[10] = system: Inhibin beta A chain (activin A); assay: small molecules binding activin A – biochemical, small-molecule microarray, 635 nm fluorescence scan, primary screen (AID 1107); conditions: INHBA, higher = more signal;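 also: mouse activin A protein probed at 4.33 µg/mL on printed slides; score merges bound-protein fluorescence near 667 nm with spot signal-to-noise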

Sequence of Fibroblast growth factor 10 (Homo sapiens) (O15520 whole entry, looked up): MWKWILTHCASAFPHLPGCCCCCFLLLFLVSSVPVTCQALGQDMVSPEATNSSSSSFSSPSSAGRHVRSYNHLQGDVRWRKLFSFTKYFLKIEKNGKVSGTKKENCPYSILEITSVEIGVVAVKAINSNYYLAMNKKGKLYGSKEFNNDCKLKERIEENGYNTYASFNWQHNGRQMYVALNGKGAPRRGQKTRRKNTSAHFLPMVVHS
Sequence of Follistatin-related protein 3 (Homo sapiens) (O95633 whole entry, looked up): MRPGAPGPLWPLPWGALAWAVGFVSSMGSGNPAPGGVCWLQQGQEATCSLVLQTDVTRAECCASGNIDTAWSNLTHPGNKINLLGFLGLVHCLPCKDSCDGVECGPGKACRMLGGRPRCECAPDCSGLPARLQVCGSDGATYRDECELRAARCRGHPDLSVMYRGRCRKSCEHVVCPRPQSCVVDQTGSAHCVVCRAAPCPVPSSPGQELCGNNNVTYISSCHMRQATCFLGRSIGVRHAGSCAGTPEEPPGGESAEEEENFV
Sequence of Epidermal growth factor receptor (Homo sapiens) (P00533 whole entry, looked up): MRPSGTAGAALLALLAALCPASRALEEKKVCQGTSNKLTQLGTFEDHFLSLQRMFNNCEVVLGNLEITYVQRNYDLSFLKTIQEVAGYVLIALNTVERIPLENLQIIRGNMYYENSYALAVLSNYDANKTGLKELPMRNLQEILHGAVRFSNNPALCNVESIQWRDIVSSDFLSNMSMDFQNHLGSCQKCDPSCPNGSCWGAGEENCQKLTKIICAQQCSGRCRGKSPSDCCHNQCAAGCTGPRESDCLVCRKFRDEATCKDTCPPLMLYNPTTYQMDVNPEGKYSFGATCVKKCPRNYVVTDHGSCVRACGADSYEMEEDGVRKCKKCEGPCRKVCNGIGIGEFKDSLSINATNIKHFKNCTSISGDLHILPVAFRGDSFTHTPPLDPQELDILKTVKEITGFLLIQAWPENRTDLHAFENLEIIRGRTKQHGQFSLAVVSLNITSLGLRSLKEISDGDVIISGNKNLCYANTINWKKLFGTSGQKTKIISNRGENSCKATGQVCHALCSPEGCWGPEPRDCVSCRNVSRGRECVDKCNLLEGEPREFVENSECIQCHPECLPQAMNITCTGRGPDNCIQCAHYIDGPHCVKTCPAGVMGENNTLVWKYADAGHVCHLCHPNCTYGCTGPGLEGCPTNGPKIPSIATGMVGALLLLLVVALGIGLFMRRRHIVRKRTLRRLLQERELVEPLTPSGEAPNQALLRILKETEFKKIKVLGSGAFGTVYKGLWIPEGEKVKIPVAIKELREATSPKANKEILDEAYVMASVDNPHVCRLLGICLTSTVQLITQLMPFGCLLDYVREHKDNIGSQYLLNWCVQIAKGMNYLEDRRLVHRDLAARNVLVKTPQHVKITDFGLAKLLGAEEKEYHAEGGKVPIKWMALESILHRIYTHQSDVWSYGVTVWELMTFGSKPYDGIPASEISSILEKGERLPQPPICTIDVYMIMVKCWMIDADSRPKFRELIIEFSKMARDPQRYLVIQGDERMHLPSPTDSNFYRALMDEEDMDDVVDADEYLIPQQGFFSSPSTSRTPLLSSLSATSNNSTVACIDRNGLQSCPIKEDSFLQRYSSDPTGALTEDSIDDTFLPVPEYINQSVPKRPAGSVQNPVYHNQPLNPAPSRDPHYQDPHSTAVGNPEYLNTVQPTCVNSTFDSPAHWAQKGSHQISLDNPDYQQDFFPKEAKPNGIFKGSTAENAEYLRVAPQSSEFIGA
Sequence of Dickkopf-related protein 1 (Homo sapiens) (O94907 whole entry, looked up): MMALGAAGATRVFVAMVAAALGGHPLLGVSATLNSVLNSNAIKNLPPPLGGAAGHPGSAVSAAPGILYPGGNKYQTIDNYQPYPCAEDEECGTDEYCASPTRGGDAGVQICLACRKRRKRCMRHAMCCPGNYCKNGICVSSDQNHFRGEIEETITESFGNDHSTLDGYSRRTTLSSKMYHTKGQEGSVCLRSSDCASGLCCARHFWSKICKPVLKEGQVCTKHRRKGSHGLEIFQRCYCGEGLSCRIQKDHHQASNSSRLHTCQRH

Row | SMILES | composite z-score [1] | composite z-score [2] | composite z-score [3] | z-score [4] | composite z-score [5] | composite z-score [6] | composite z-score [7] | composite z-score [8] | composite z-score [9] | composite z-score [10]
1 | CC(C)(C)N1CC=CC23O[C@@H]4/C=C\CCCOC(=O)C4[C@H]2C(=O)N(CCO)[C@@H]3C1=O (stereo not given in full) | 1.59 | -0.0986 | -0.0141 | -0.639 (inactive) | -0.142 | -0.764 | -0.932 | -1.28 | -0.377 | 0.0995
2 | COc1ccc(CCN2C(=O)[C@@]3(Cc4ccccc42)c2ccccc2C(=O)N(Cc2ccccc2Cl)[C@H]3c2ccc(CO)cc2)cc1 | 1.14 | 0.546 | 0.929 | -0.0194 (inactive) | -0.202 | -1.01 | -1.12 | -0.61 | -0.695 | 0.38
3 | CC(C)CNC(=O)[C@@H]1c2ccccc2C(=O)N(Cc2cc(C(F)(F)F)cc(C(F)(F)F)c2)[C@H]1c1ccc(CO)cc1 | -0.46 | 0.416 | 0.822 | -0.827 (inactive) | -0.633 | -1.32 | -0.88 | -0.736 | -0.439 | -0.575
4 | O=C(OCCF)C1=CCC(c2cccc(Cl)c2)O1 (stereo not given) | -0.229 | -0.0052 | -0.325 | -0.824 (inactive) | 0.0899 | 0.644 | 0.119 | 0.151 | -0.183 | 0.44
5 | COCCOC(=O)N1C(=O)[C@@]2(c3cc(C#CCC(C(=O)OC)C(=O)OC)ccc31)[C@H](c1ccccc1OCCO)N1[C@H](c3ccccc3)[C@H](c3ccccc3)OC(=O)[C@H]1[C@@H]2C(N)=O | 1.38 | 0.152 | 0.188 | -5.03 (inactive) | 1.22 | 1.31 | 0.249 | 1.13 | 0.451 | 0.0274
6 | COc1ccc([Si](C)(C)[C@@H]2[C@@H](CC(=O)N(CCO)Cc3ccccc3)O[C@]3(C(=O)N(C)c4ccccc43)[C@H]2C)cc1 | 1.24 | 0.909 | 0.0207 | 0.841 (inactive) | 1.05 | 1.16 | 0.749 | 1.39 | 1.32 | 1.16
7 | C[C@H]1NC(=O)[C@H](Cc2ccccc2)NC(=O)[C@@]23C(=O)N[C@@H](Cc4ccccc4)C2[C@H](C)[C@@]2(C)O[C@H]2C3/C=C/C/C=C\CNC1=O (stereo not given in full) | 0.444 | -0.245 | -0.471 | 0.587 (inactive) | -0.354 | -1.16 | 0.203 | -0.0523 | 0.461 | 1.45
8 | O=C1C2C=CC(C(O)c3ccc(F)cc3)N(Nc3ccccc3)C2C(=O)N1c1ccccc1 (stereo not given) | 1.44 | 1.05 | 0.794 | 0.444 (inactive) | -0.0653 | -0.0052 | -0.296 | -0.216 | -0.954 | 1.46
9 | CC(C)C[C@@H]1NC(=O)[C@H]2C[C@@H](C(=O)NCCCCCNC(=O)CS)[C@@H](c3cccc(OCCO)c3)N2C1=O | 1.52 | -0.0356 | -0.003 | 0.684 (inactive) | 1.03 | 1.32 | 1.08 | 1.36 | 1.44 | 1.25
10 | CC(C)C[C@@H]1NC(=O)[C@@H]2C[C@H](C(=O)NCCCCCC[N+](C)(C)C)[C@H](c3ccc(O)cc3)N2C1=O | 1.38 | 0.026 | 0.0989 | 0.00513 (inactive) | 0.623 | 1.21 | 0.29 | 0.706 | 0.977 | 0.987
11 | COC(=O)[C@@]1(Cc2ccccc2N=[N+]=[N-])COC(c2ccc(OCCCO)cc2)=N1 | 1.48 | 0.89 | 1.26 | -0.127 (inactive) | 0.0938 | 0.478 | -0.3 | -0.0373 | -0.349 | 1.52
12 | O=C1C2C=CC(C(O)c3cccs3)N(Nc3ccccc3F)C2C(=O)N1c1ccccc1 (stereo not given) | 0.87 | 0.266 | 0.541 | -0.743 (inactive) | 0.092 | 0.308 | 0.0444 | 0.224 | -0.0382 | 0.804
13 | O=c1cccc(CCc2ccccc2)o1 | 0.931 | -0.232 | -0.44 | 0.722 (inactive) | 0.228 | 0.599 | -0.834 | 0.153 | 0.193 | 0.532
14 | COCCOC(=O)N1C(=O)[C@@]2(c3cc(C#CCNC(N)=O)ccc31)[C@H](c1ccc(OCCO)cc1)N1[C@H](c3ccccc3)[C@H](c3ccccc3)OC(=O)[C@H]1[C@@H]2C(=O)N1CCc2cc(OC)c(OC)cc2C1 | 0.719 | 0.208 | 0.676 | 0.911 (inactive) | 0.921 | 0.0059 | 0.803 | 1.17 | 0.455 | 0.959
